# Experimental data reported in article PMC5540273 (PLoS ONE, 2017).
# Where “and” joins values, the source holds several entries; their conditions need not be identical. Identical values can stand only once. Like-named read-outs stand apart in the source and are kept apart here.
# Tests used:
# [1] = tested on: SRMS; settings: concentration: 1 μM, replicates: in singlicate, n = 1
# [2] = tested on: SRPK1; settings: concentration: 1 μM, replicates: in singlicate, n = 1
# [3] = tested on: SRPK2; settings: concentration: 1 μM, replicates: in singlicate, n = 1
# [4] = tested on: SRPK3; settings: concentration: 1 μM, replicates: in singlicate, n = 1
# [5] = tested on: STK16; settings: concentration: 1 μM, replicates: in singlicate, n = 1
# [6] = tested on: STK33; settings: concentration: 1 μM, replicates: in singlicate, n = 1
# [7] = tested on: STK35; settings: concentration: 1 μM, replicates: in singlicate; n = 1
# [8] = tested on: STK36; settings: concentration: 1 μM, replicates: in singlicate, n = 1
# [9] = tested on: STK39; settings: concentration: 1 μM, replicates: in singlicate, n = 1
# [10] = tested on: SYK; settings: concentration: 1 μM, replicates: in singlicate, n = 1
# [11] = tested on: SgK110; settings: concentration: 1 μM, replicates: in singlicate; n = 1
# [12] = tested on: T1, TAK1; settings: concentration: 1 μM, replicates: in singlicate, n = 1
# T1 construct: gene MAP3K7
# [13] = tested on: TAOK1; settings: concentration: 1 μM, replicates: in singlicate; n = 1
# [14] = tested on: TAOK2; settings: concentration: 1 μM, replicates: in singlicate, n = 1
# [15] = tested on: TAOK3; settings: concentration: 1 μM, replicates: in singlicate, n = 1
# [16] = tested on: TBK1; settings: concentration: 1 μM, replicates: in singlicate, n = 1
# [17] = tested on: TEC; settings: concentration: 1 μM, replicates: in singlicate; n = 1
# [18] = tested on: TESK1; settings: concentration: 1 μM, replicates: in singlicate, n = 1
# [19] = tested on: TGFBR1; settings: concentration: 1 μM, replicates: in singlicate, n = 1
# [20] = tested on: TGFBR2; settings: concentration: 1 μM, replicates: in singlicate; n = 1
# 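Further: KINOMEscan kinase panel screen.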
smiles,measurement,setting,value
COc1ccc(-c2nc3n(c2-c2ccncc2)CCC3)cc1 [SKF-104493],%Inh,[1]; 1 µM,12% and 13%
same,%Inh,[2]; 1 µM,0% and 1%
same,%Inh,[3]; 1 µM,16% and 0%
same,%Inh,[4]; 1 µM,35% and 0%
same,%Inh,[5]; 1 µM,21% and 9%
same,%Inh,[6]; 1 µM,0% and 8%
same,%Inh,[7],0%
same,%Inh,[8]; 1 µM,35% and 43%
same,%Inh,[9]; 1 µM,0% and 16%
same,%Inh,[10]; 1 µM,1% and 48%
same,%Inh,[11],0%
same,%Inh,[12]; 1 µM,0% and 31%
same,%Inh,[13],0%
same,%Inh,[14]; 1 µM,26% and 10%
same,%Inh,[15]; 1 µM,5% and 0%
same,%Inh,[16]; 1 µM,13% and 17%
same,%Inh,[17],0%
same,%Inh,[18]; 1 µM,1% and 24%
same,%Inh,[19]; 1 µM,37% and 31%
same,%Inh,[20],0%
Cl.c1ccc(Cn2ncc3cc(Nc4ncnc5ccccc45)ccc32)cc1 [GW273749],%Inh,[1],0%
same,%Inh,[2],16%
same,%Inh,[3],0%
same,%Inh,[4],0%
same,%Inh,[5],40%
same,%Inh,[6],0%
same,%Inh,[7],0%
same,%Inh,[8],0%
same,%Inh,[9],0%
same,%Inh,[10],18%
same,%Inh,[11],0%
same,%Inh,[12],0%
same,%Inh,[13],0%
same,%Inh,[14],0%
same,%Inh,[15],0%
same,%Inh,[16],23%
same,%Inh,[17],0%
same,%Inh,[18],0%
same,%Inh,[19],6%
same,%Inh,[20],0%
CC(C)(C)c1ccc(-n2cnc3c(N)ncnc32)cc1 [SKF-97263],%Inh,[1],14%
same,%Inh,[2],29%
same,%Inh,[3],0%
same,%Inh,[4],31%
same,%Inh,[5],0%
same,%Inh,[6],0%
same,%Inh,[7],11%
same,%Inh,[8],11%
same,%Inh,[9],0%
same,%Inh,[10],0%
same,%Inh,[11],0%
same,%Inh,[12],10%
same,%Inh,[13],6%
same,%Inh,[14],0%
same,%Inh,[15],8%
same,%Inh,[16],15%
same,%Inh,[17],12%
same,%Inh,[18],0%
same,%Inh,[19],0%
same,%Inh,[20],6%
FC(F)(F)c1ccc(-c2nn3ncccc3c2-c2ccnc(Nc3cccc(C(F)(F)F)c3)n2)cc1 [GW828205],%Inh,[1],30%
same,%Inh,[2],0%
same,%Inh,[3],36%
same,%Inh,[4],8%
same,%Inh,[5],14%
same,%Inh,[6],5%
same,%Inh,[7],0%
same,%Inh,[8],0%
same,%Inh,[9],0%
same,%Inh,[10],20%
same,%Inh,[11],23%
same,%Inh,[12],0%
same,%Inh,[13],0%
same,%Inh,[14],32%
same,%Inh,[15],0%
same,%Inh,[16],51%
same,%Inh,[17],7%
same,%Inh,[18],3%
same,%Inh,[19],0%
same,%Inh,[20],0%
CS(=O)(=O)CCNCc1ccc(-c2ccc3ncnc(Nc4ccc(OCc5ccccc5)c(Cl)c4)c3c2)o1.Cl [GW574783],%Inh,[1],0%
same,%Inh,[2],0%
same,%Inh,[3],0%
same,%Inh,[4],19%
same,%Inh,[5],0%
same,%Inh,[6],8%
same,%Inh,[7],0%
same,%Inh,[8],0%
same,%Inh,[9],5%
same,%Inh,[10],0%
same,%Inh,[11],0%
same,%Inh,[12],0%
same,%Inh,[13],0%
same,%Inh,[14],0%
same,%Inh,[15],0%
same,%Inh,[16],2%
same,%Inh,[17],7%
same,%Inh,[18],4%
same,%Inh,[19],11%
same,%Inh,[20],9%
Nc1nc(-c2ccc3c(N)n[nH]c3c2)cc(N2CCC[C@@H](C(=O)Nc3ccccc3)C2)n1.O=C(O)C(F)(F)F.O=C(O)C(F)(F)F [GSK2288359],%Inh,[1],0%
same,%Inh,[2],34%
same,%Inh,[3],0%
same,%Inh,[4],25%
same,%Inh,[5],18%
same,%Inh,[6],0%
same,%Inh,[7],0%
same,%Inh,[8],0%
same,%Inh,[9],1%
same,%Inh,[10],0%
same,%Inh,[11],0%
same,%Inh,[12],5%
same,%Inh,[13],0%
same,%Inh,[14],0%
same,%Inh,[15],0%
same,%Inh,[16],31%
same,%Inh,[17],0%
same,%Inh,[18],18%
same,%Inh,[19],22%
same,%Inh,[20],0%
CSc1nn2c(=O)cc(N3CCOCC3)nc2n1Cc1cccc(Cl)c1Cl [GSK2347225],%Inh,[1],0%
same,%Inh,[2],13%
same,%Inh,[3],0%
same,%Inh,[4],0%
same,%Inh,[5],14%
same,%Inh,[6],3%
same,%Inh,[7],65%
same,%Inh,[8],28%
same,%Inh,[9],0%
same,%Inh,[10],30%
same,%Inh,[11],0%
same,%Inh,[12],0%
same,%Inh,[13],2%
same,%Inh,[14],0%
same,%Inh,[15],3%
same,%Inh,[16],10%
same,%Inh,[17],18%
same,%Inh,[18],7%
same,%Inh,[19],0%
same,%Inh,[20],0%
CSc1ccc(NC2=C(c3ccccc3Cl)C(=O)NC2=O)cc1 [SB-342411],%Inh,[1],0%
same,%Inh,[2],7%
same,%Inh,[3],0%
same,%Inh,[4],5%
same,%Inh,[5],14%
same,%Inh,[6],0%
same,%Inh,[7],5%
same,%Inh,[8],48%
same,%Inh,[9],19%
same,%Inh,[10],23%
same,%Inh,[11],0%
same,%Inh,[12],7%
same,%Inh,[13],0%
same,%Inh,[14],1%
same,%Inh,[15],0%
same,%Inh,[16],27%
same,%Inh,[17],10%
same,%Inh,[18],6%
same,%Inh,[19],0%
same,%Inh,[20],0%
Cc1ccc(O)cc1Nc1cc(C(F)(F)F)nc2ccc(-c3ccncc3)cc12 [GW630823],%Inh,[1],0%
same,%Inh,[2],7%
same,%Inh,[3],0%
same,%Inh,[4],0%
same,%Inh,[5],28%
same,%Inh,[6],24%
same,%Inh,[7],0%
same,%Inh,[8],0%
same,%Inh,[9],0%
same,%Inh,[10],8%
same,%Inh,[11],0%
same,%Inh,[12],0%
same,%Inh,[13],0%
same,%Inh,[14],5%
same,%Inh,[15],0%
same,%Inh,[16],5%
same,%Inh,[17],92.1%
same,%Inh,[18],6%
same,%Inh,[19],5%
same,%Inh,[20],0%
Oc1ccc2ncnc(Nc3ccc(OCc4ccccc4)cc3)c2c1 [GI262866],%Inh,[1],0%
same,%Inh,[2],32%
same,%Inh,[3],0%
same,%Inh,[4],15%
same,%Inh,[5],3%
same,%Inh,[6],8%
same,%Inh,[7],7%
same,%Inh,[8],0%
same,%Inh,[9],0%
same,%Inh,[10],14%
same,%Inh,[11],0%
same,%Inh,[12],0%
same,%Inh,[13],0%
same,%Inh,[14],0%
same,%Inh,[15],0%
same,%Inh,[16],0%
same,%Inh,[17],0%
same,%Inh,[18],0%
same,%Inh,[19],0%
same,%Inh,[20],0%
